These results are taken from PubChem BioAssay (EPA / NIEHS).

Values joined by “and” are separate entries in the source; they are usually repeats but may differ in a detail not shown here. Identical values can stand only once. Where a structure was tested more than once in an assay, its records may differ in their call. Active and inactive are the calls of the source. How the source made its calls: active means hit-call score of the fitted dose curve at least 0.9, where 1 is the maximum; inactive means score below 0.9.

One assay can be described thus: ATG_TA_CIS: Attagene CIS-FACTORIAL HepG2 Assay for human TA Basal Promoter (AID 2282964). Particulars: HepG2 Attagene CIS-factorial TA basal promoter reporter; actives raise or lower the signal. Summed up: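 Read-out: fluorescent reporter-transcript fragments resolved by capillary electrophoresis after RT-PCR and HpaI digestion. Source: HepG2 cells carrying transiently transfected multi-reporter cis constructs, treated 24 h. Endpoint fitted bidirectionally relative to DMSO.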
Turning to `COC(=O)c1ccccc1C(=O)O`, the molecule was classed as inactive.
As to `C=CCOC(Cn1ccnc1)c1ccc(Cl)cc1Cl` (stereo not drawn), the molecule was called inactive.
Still for that read-out and setting: in the case of `CSC(=O)c1cccc2nnsc12` it was “inactive”.
In general, AC50 refers to the concentration giving half of the maximal activity seen. For the molecule `CC(=O)S[C@@H]1CC2=CC(=O)CC[C@]2(C)[C@H]2CC[C@@]3(C)[C@@H](CC[C@@]34CCC(=O)O4)[C@H]12`, the AC50 was 182 µM (active) and the call was inactive.
As to `c1ccc2[nH]c(-c3cscn3)nc2c1`, the result was inactive.
The same measure, in the same setting: the result for `C[C@]12C[C@H](O)[C@H]3[C@@H](CCC4=CC(=O)CC[C@@]43C)[C@@H]1CC[C@@H]2C(=O)CO` reads “inactive”; that for `OB(O)O`, “inactive”.
As for `S=C(S)NCCNC(=S)S.[Mn+2].[S-]C([S-])=NCCN=C([S-])[S-].[Zn+2]`, the outcome was inactive.
Take `COC(=O)c1ccc(CNS(C)(=O)=O)cc1S(=O)(=O)NC(=O)Nc1nc(OC)cc(OC)n1`: the molecule was classed as inactive.
As to `O=C(c1ccccc1)C1CCCCC1`, the result was inactive.
As for `COC(=O)c1c(Cl)nn(C)c1S(=O)(=O)NC(=O)Nc1nc(OC)cc(OC)n1`, the outcome was inactive.

The next assay is described as follows: ATG_TCF_b_cat_CIS: Attagene CIS-FACTORIAL HepG2 Assay for human T-Cell-Factor with beta-catenin (TCF/b-cat) (AID 2282965). Particulars: HepG2 TCF/beta-catenin cis-reporter transcription, actives raise or lower the signal. In short, it runs like this: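 Cells of the HepG2 line carry transiently transfected reporter units whose promoters respond to endogenous factors. Twenty-four hours post-dosing, reporter mRNA induction is measured by fluorescent RT-PCR and capillary electrophoresis, with DMSO as baseline.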
Turning to `CCCCOC(=O)[C@@H](C)Oc1ccc(Oc2ccc(C(F)(F)F)cn2)cc1`, the result was inactive.
On the same count and under the same terms, the result for `CCOC(=O)c1ccc(O)cc1` reads “inactive”; that for `COC(=O)c1ccccc1S(=O)(=O)NC(=O)Nc1nc(OC(F)F)cc(OC(F)F)n1`, “inactive”.
Still for that read-out and setting: the result for `COC(=O)c1cccc(C)c1S(=O)(=O)NC(=O)Nc1nc(OCC(F)(F)F)nc(N(C)C)n1` reads “inactive”; that for `CCC(O)=C1C(=O)CC(C(=O)O)CC1=O` (stereo not drawn), “inactive”; that for `CCCCOC(=O)C(C)Oc1ccc(Oc2ccc(C(F)(F)F)cn2)cc1` (stereo not drawn), “inactive”.
On to `COC(=O)CSc1cc(N=c2sc(=O)n3n2CCCC3)c(F)cc1Cl`, for which the outcome was inactive.
Same read-out and setting: the result for `COc1nc(C)nc(NC(=O)NS(=O)(=O)c2ccccc2OCCCl)n1` reads “inactive”.
As to `N[C@@H](Cc1cc(I)c(Oc2ccc(O)c(I)c2)c(I)c1)C(=O)O`, the AC50 was 41.6 µM (active) and 24.3 µM (active); the result was inactive.
Turning to `CCCCC(CC)CN1C(=O)C2C3C=CC(C3)C2C1=O` (stereo not drawn), the call was inactive.
`C[C@]12CC[C@@H]3c4ccc(O)cc4C[C@@H](CCCCCCCCCS(=O)CCCC(F)(F)C(F)(F)F)[C@H]3[C@@H]1CC[C@@H]2O` (stereo partly drawn): the molecule was classed as inactive.
As for `CC(C)CCCCCCc1ccc(O)cc1`, the AC50 is 15.2 µM (active) and 16.8 µM (active) and 17.4 µM (active); the molecule was called inactive.
Consider `O=C(c1ccc(O)cc1O)c1ccc(O)cc1O`, for which the AC50 is 53.5 µM (active) and the call was inactive.
As to `CN(C)C(=O)Nc1ccc(Cl)c(Cl)c1`, the call was inactive.
`COCCO`: the molecule was called inactive.
In the case of `N#CSCSc1nc2ccccc2s1`, the AC50 was 1.99 µM (active) and the molecule was classed as inactive.
`CCOC(=O)COc1cc(-n2ncc(C(F)(F)F)c(C)c2=O)c(F)cc1Cl`: the result was inactive.
With `C#C[C@]1(O)CC[C@H]2[C@@H]3CCC4=CC(=O)CC[C@@H]4[C@H]3CC[C@@]21CC`, the molecule was called inactive.
With `CCCN(CCC)c1c([N+](=O)[O-])cc(C(F)(F)F)c(N)c1[N+](=O)[O-]`, the molecule was called inactive.
With `COC(=O)c1ccccc1C(=O)O`, the outcome was inactive.
For `C=CCOC(Cn1ccnc1)c1ccc(Cl)cc1Cl` (stereo not drawn), the call was inactive.
The same measure, in the same setting: in the case of `CSC(=O)c1cccc2nnsc12` it was “inactive”.
For `CC(=O)S[C@@H]1CC2=CC(=O)CC[C@]2(C)[C@H]2CC[C@@]3(C)[C@@H](CC[C@@]34CCC(=O)O4)[C@H]12`, the AC50 was 39.1 µM (active) and the molecule was called inactive.
`c1ccc2[nH]c(-c3cscn3)nc2c1`: the outcome was inactive.
In the case of `C[C@]12C[C@H](O)[C@H]3[C@@H](CCC4=CC(=O)CC[C@@]43C)[C@@H]1CC[C@@H]2C(=O)CO`, the molecule was called inactive.
The same measure, in the same setting: in the case of `OB(O)O` it was “inactive”.
Regarding `S=C(S)NCCNC(=S)S.[Mn+2].[S-]C([S-])=NCCN=C([S-])[S-].[Zn+2]`, the AC50 was 20 µM (active) and 27.8 µM (active) and 26.9 µM (active); the result was inactive.
With `COC(=O)c1ccc(CNS(C)(=O)=O)cc1S(=O)(=O)NC(=O)Nc1nc(OC)cc(OC)n1`, the call was inactive.
Same read-out and setting: in the case of `O=C(c1ccccc1)C1CCCCC1` it was “inactive”; in that of `COC(=O)c1c(Cl)nn(C)c1S(=O)(=O)NC(=O)Nc1nc(OC)cc(OC)n1`, “inactive”.

A short description of another assay: ATG_TAL_CIS: Attagene CIS-FACTORIAL HepG2 Assay for human TAL Basal Promoter (AID 2282966).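 Further: background control endpoint measuring basal TAL promoter reporter mRNA not a specific factor.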 Particulars: HepG2 Attagene cis-factorial TAL promoter reporter; actives raise or lower the signal. In short, it runs like this: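 Basal-promoter background-control endpoint from a multiplexed HepG2 reporter panel. Cells were exposed 24 h, then reporter mRNA was read by RT-PCR/CE fluorescence and fitted in both directions relative to DMSO.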
Consider `CCCCOC(=O)[C@@H](C)Oc1ccc(Oc2ccc(C(F)(F)F)cn2)cc1`, for which the result was inactive.
For `CCOC(=O)c1ccc(O)cc1`, the call was inactive.
In the case of `COC(=O)c1ccccc1S(=O)(=O)NC(=O)Nc1nc(OC(F)F)cc(OC(F)F)n1`, the result was inactive.
Same read-out and setting: in the case of `COC(=O)c1cccc(C)c1S(=O)(=O)NC(=O)Nc1nc(OCC(F)(F)F)nc(N(C)C)n1` it was “inactive”.
For the molecule `CCC(O)=C1C(=O)CC(C(=O)O)CC1=O` (stereo not drawn), the molecule was called inactive.
The same measure, in the same setting: the result for `CCCCOC(=O)C(C)Oc1ccc(Oc2ccc(C(F)(F)F)cn2)cc1` (stereo not drawn) reads “inactive”; that for `COC(=O)CSc1cc(N=c2sc(=O)n3n2CCCC3)c(F)cc1Cl`, “inactive”; that for `COc1nc(C)nc(NC(=O)NS(=O)(=O)c2ccccc2OCCCl)n1`, “inactive”.
On the same count and under the same terms, in the case of `N[C@@H](Cc1cc(I)c(Oc2ccc(O)c(I)c2)c(I)c1)C(=O)O` it was “inactive”; in that of `CCCCC(CC)CN1C(=O)C2C3C=CC(C3)C2C1=O` (stereo not drawn), “inactive”; in that of `C[C@]12CC[C@@H]3c4ccc(O)cc4C[C@@H](CCCCCCCCCS(=O)CCCC(F)(F)C(F)(F)F)[C@H]3[C@@H]1CC[C@@H]2O` (stereo partly drawn), “inactive”.
Consider `CC(C)CCCCCCc1ccc(O)cc1`, for which the call was inactive.
The same measure, in the same setting: in the case of `O=C(c1ccc(O)cc1O)c1ccc(O)cc1O` it was “inactive”.
On the same count and under the same terms, in the case of `CN(C)C(=O)Nc1ccc(Cl)c(Cl)c1` it was “inactive”.
Take `COCCO`: the molecule was called inactive.
The same measure, in the same setting: in the case of `N#CSCSc1nc2ccccc2s1` it was “inactive”; in that of `CCOC(=O)COc1cc(-n2ncc(C(F)(F)F)c(C)c2=O)c(F)cc1Cl`, “inactive”; in that of `C#C[C@]1(O)CC[C@H]2[C@@H]3CCC4=CC(=O)CC[C@@H]4[C@H]3CC[C@@]21CC`, “inactive”.
On the same count and under the same terms, the result for `CCCN(CCC)c1c([N+](=O)[O-])cc(C(F)(F)F)c(N)c1[N+](=O)[O-]` reads “inactive”; that for `COC(=O)c1ccccc1C(=O)O`, “inactive”; that for `C=CCOC(Cn1ccnc1)c1ccc(Cl)cc1Cl` (stereo not drawn), “inactive”.
The same measure, in the same setting: in the case of `CSC(=O)c1cccc2nnsc12` it was “inactive”; in that of `CC(=O)S[C@@H]1CC2=CC(=O)CC[C@]2(C)[C@H]2CC[C@@]3(C)[C@@H](CC[C@@]34CCC(=O)O4)[C@H]12`, “inactive”; in that of `c1ccc2[nH]c(-c3cscn3)nc2c1`, “inactive”.
As for `C[C@]12C[C@H](O)[C@H]3[C@@H](CCC4=CC(=O)CC[C@@]43C)[C@@H]1CC[C@@H]2C(=O)CO`, the molecule was classed as inactive.
In the case of `OB(O)O`, the molecule was called inactive.
On the same count and under the same terms, in the case of `S=C(S)NCCNC(=S)S.[Mn+2].[S-]C([S-])=NCCN=C([S-])[S-].[Zn+2]` it was “inactive”; in that of `COC(=O)c1ccc(CNS(C)(=O)=O)cc1S(=O)(=O)NC(=O)Nc1nc(OC)cc(OC)n1`, “inactive”.
Same read-out and setting: the result for `O=C(c1ccccc1)C1CCCCC1` reads “inactive”.
The same measure, in the same setting: in the case of `COC(=O)c1c(Cl)nn(C)c1S(=O)(=O)NC(=O)Nc1nc(OC)cc(OC)n1` it was “inactive”.
